# From ChEMBL document CHEMBL1201862, “PubChem BioAssay data set” (2004)
# Where “and” joins values, the source holds several entries; their conditions need not be identical. Equal entries are not always repeated. Out of some 400,000 compounds screened, about 2,100 (0.53%) were called active. Roughly 14% stayed inconclusive and do not appear here. The sample holds actives, similar compounds and a random draw of the others, so the mix is not that of the screen. How the calls were made is not given here.
# Molecular target: Ataxin-2 (Homo sapiens) (UniProt Q99700)
# Sequence (Q99700 whole entry): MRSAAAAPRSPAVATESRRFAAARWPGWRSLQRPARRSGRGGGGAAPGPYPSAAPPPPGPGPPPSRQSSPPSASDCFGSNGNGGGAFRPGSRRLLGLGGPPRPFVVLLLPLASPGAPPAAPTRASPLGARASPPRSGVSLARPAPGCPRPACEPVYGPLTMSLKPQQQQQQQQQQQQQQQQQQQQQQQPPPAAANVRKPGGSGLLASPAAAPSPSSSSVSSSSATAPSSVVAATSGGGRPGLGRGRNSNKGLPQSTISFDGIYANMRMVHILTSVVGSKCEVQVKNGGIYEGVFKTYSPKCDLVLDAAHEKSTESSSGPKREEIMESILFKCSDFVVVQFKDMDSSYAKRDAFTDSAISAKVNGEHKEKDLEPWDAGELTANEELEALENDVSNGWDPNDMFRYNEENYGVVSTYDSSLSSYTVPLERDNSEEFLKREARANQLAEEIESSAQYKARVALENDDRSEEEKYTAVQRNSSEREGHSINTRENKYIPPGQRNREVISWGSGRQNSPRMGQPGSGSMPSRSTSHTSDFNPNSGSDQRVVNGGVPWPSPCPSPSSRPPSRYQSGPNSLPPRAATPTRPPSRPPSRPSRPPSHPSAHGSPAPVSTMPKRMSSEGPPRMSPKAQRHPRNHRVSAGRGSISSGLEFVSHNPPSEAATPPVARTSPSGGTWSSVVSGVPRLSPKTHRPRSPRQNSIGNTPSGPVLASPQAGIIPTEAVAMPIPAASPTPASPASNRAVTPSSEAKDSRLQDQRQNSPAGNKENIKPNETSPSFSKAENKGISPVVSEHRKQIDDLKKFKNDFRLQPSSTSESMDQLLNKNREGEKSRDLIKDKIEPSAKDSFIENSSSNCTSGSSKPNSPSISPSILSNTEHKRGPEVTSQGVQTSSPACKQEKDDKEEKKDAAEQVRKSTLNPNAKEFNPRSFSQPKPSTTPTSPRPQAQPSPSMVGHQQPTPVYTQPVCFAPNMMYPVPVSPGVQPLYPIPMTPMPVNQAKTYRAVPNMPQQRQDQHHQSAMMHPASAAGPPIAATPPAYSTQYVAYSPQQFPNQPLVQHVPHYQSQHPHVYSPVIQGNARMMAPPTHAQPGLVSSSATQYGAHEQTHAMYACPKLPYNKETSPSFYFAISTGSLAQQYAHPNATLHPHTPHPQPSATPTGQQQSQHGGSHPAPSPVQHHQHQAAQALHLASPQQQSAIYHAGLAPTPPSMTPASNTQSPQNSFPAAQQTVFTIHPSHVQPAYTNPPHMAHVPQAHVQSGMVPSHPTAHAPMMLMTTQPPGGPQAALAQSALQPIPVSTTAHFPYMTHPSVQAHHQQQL
# Assay: qHTS for Inhibitors of ATXN expression.
# Assay type: functional
row,Structure (SMILES),Potency
1,Cc1ccc(-c2nc3ncccc3o2)cc1N,inactive
2,CCOCCCn1c(=N)c(C(=O)NCCN2CCOCC2)cc2c(=O)n3cccc(C)c3nc21,inactive
3,COCCNc1nc2c(-c3cccc(C(F)(F)F)c3)nnn2c2ccccc12,inactive
4,CCCCCCNC(=O)OC12CN(C(=O)OC(C)C)N(C(=O)OC(C)C)CC1(O)CN(S(=O)(=O)c1ccc(C)cc1)C2 (stereo unspecified),25.1 µM (active)
5,COC(=O)Cc1c(C)c2cc3c(c(C)c2oc1=O)OCN(CCc1ccc(F)cc1)C3,inactive
6,COc1cc(OC)c(OC)cc1CN1CCc2nc(Nc3ccc4c(c3)OCCO4)ncc2C1,inactive
7,Cc1ccc(-c2nc(C[S+]([O-])CC(=O)NCCN3CCCCCC3)c(C)o2)cc1 (stereo unspecified),inactive
8,COc1ccc(C2CC(c3ccc(F)cc3)n3nc(NC(=O)c4ccco4)nc3N2)cc1 (stereo unspecified),inactive
9,C#CCn1/c(=N/C(=O)CSC(C)=O)sc2cc(F)ccc21,6.7 µM (active)
10,COc1ccc(OC)c(NC(=O)c2c(NCc3ccc(OC)c(OC)c3)sc3c2CCC3)c1,39.8 µM (active)
11,c1ccc(-c2nc(N3CCCCC3)nc3ccccc23)cc1,inactive
12,O=C(COC(=O)COc1cccc(C(F)(F)F)c1)Nc1ccc(N2CCOCC2)cc1,inactive
13,O=c1c(O)c(-c2cccs2)oc2ccc(Cl)cc12,inactive
14,COc1ccc(S(=O)(=O)N(C)C[C@@H]2OCCCC[C@@H](C)Oc3ccc(NC(=O)NC(C)C)cc3C(=O)N([C@H](C)CO)C[C@@H]2C)cc1,inactive
15,CCCC(=O)NC(N=C(S)Nc1ccc(N=Nc2ccccc2)cc1)C(Cl)(Cl)Cl (stereo unspecified),22.4 µM (active)
16,CCCCCn1/c(=N/C(C)=O)c(C#N)cc2c(=O)n3ccccc3nc21,inactive
17,C#CCN1C(=O)S/C(=C\c2cc3c(cc2OC)OCO3)C1=O,inactive
18,Cc1ccc(Cn2cccc(-c3nc4ccccc4s3)c2=O)cc1,inactive
19,COc1ccc2c(c1)/C(=C\c1cccc(/C=C3/C(=O)Nc4ccc(OC)cc43)n1)C(=O)N2,0.891 µM (active)
20,CCNC(=S)N1CCN(CCNC=C2C(=O)CC(C)(C)CC2=O)CC1,inactive
21,Cc1ccc(S(=O)(=O)c2nnn3c2nc(NC2CCN(Cc4ccccc4)CC2)c2ccccc23)cc1C,39.8 µM (active)
22,Fc1cccc(CNCc2ccc3c(c2)OCO3)c1,inactive
23,O=C(CSc1ncccn1)N/N=C/c1ccccc1[N+](=O)[O-],inactive
24,O=C(CSc1nnc(-c2cccc(Br)c2)o1)N1CCNC1=O,inactive
25,COc1ccc(/C=C2\CCC/C(=C\C=N\N(C)C)C2=O)cc1,11.2 µM (active)
26,CCn1cc([N+](=O)[O-])c(C(=O)N2N=C(c3ccc(Cl)c(Cl)c3)CC2c2ccccc2O)n1 (stereo unspecified),39.8 µM (active)

row,Structure (SMILES),Potency
1,CCCCNc1ccc2c3c(cccc13)C(=O)N(CCCC)C2=O,inactive
2,Clc1nc(N2CCOCC2)ncc1Br,inactive
3,Nc1c(C(=O)N/N=C/c2ccccc2Cl)oc2nc(-c3ccccc3)cc(-c3ccco3)c12,inactive
4,O=C(NC(=S)NCc1ccco1)c1ccc(Br)cc1,inactive
5,Cc1cc(NC(=O)CNCC(c2ccccc2)N(C)C)c([N+](=O)[O-])cc1C (stereo unspecified),inactive
6,COC(=O)C1=CN(Cc2ccc(OC)c(OC)c2)C=C(C(=O)OC)C1c1cccs1,inactive
7,O=C(c1cc2c(=O)n3ccccc3nc2s1)N1CCN(Cc2ccc3c(c2)OCO3)CC1,inactive
8,COC(=O)Cc1c(C)c2ccc3c(c2oc1=O)CN(Cc1ccc(Cl)cc1)CO3,inactive
9,COc1ccc(-c2nc3ccc(C)cn3c2Cc2ccc(C)cc2)cc1OC,20 µM (active)
10,COc1ccc(/C=N/NC(=O)c2cc[nH]n2)cc1Cn1nc(C)c([N+](=O)[O-])c1C,inactive
11,Cc1ccc(/C=C2\Oc3c(ccc(O)c3CN3CCN(C)CC3)C2=O)cc1,inactive
12,COc1ccc(CCNC(=O)CCS(=O)(=O)c2ccc3nc(C)sc3c2)cc1OC,inactive
13,O=C(NOC(=O)c1c(F)cccc1Cl)c1ccc(Cl)c(Cl)c1,inactive
14,CC(C(=O)NC1CCCCC1)N(Cc1ccc(F)cc1)C(=O)c1snc(C(N)=O)c1N (stereo unspecified),inactive
15,CC(C)=CCN1CCN(Cc2cccc3nonc23)CC1CCO (stereo unspecified),inactive
16,Cc1ccc(Cn2nc(C)c(NC(=O)CSc3nc4c(c(C(F)(F)F)n3)CCc3ccccc3-4)c2C)cc1,20 µM (active)
17,CCCc1cc(C(=O)Nc2cc(C)on2)no1,inactive
18,O=C(c1ccc(F)cc1)C1CCN(Cc2ccccc2)CC1,inactive
19,N#Cc1nccc2ccc(OCc3ccc(Br)cc3)cc12,inactive
20,COc1cc(C=C2C(=O)C=CC2=O)ccc1O,14.1 µM (active)
21,COc1ccccc1C1c2c(-c3ccc(Cl)cc3)n[nH]c2C(=O)N1c1ccc(C)cc1 (stereo unspecified),39.8 µM (active)
22,O=C(NCCS(=O)(=O)N1CCN(c2ccccc2)CC1)C1CCCCC1,inactive
23,COc1cccc(/C=C2/SC(=S)N(CC(=O)NNC(=O)c3ccccc3OC)C2=O)c1,inactive
24,CCOc1ccccc1NC(=O)Nc1ccc2nc(N3CCN(C)CC3)cc(C)c2c1,31.6 µM (active)
25,c1ccc(-c2c(-c3ccccc3)n(Cc3ccco3)c3ncnc(NCCCn4ccnc4)c23)cc1,25.1 µM (active)
26,Cc1ccc(C(=O)OCn2ncc(Cl)c(Cl)c2=O)cc1,20 µM (active)

row,Structure (SMILES),Potency
1,Clc1ccc(N2N=C(c3cccs3)CC2c2ccco2)cc1 (stereo unspecified),inactive
2,O=C1c2[nH]nc(-c3ccc(Br)cc3)c2C(c2cccc(O)c2)N1c1ccc(Cl)cc1 (stereo unspecified),28.2 µM (active)
3,Cc1ccc(C)c(-n2c3nc(=O)n(C)c(=O)c-3cc3ccccc32)c1,inactive
4,O=C1CSC(c2cccc([N+](=O)[O-])c2)N1C1CC2CCC1C2 (stereo unspecified),inactive
5,Oc1ccc2nnc3c(Br)cnn3c2c1,inactive
6,O=S(=O)(Nc1nc2n(n1)C(c1ccc(F)cc1)C=C(c1ccc(Cl)cc1)N2)c1ccccc1 (stereo unspecified),inactive
7,Cn1cc(/C=C2\SC(=O)N(c3ccccc3)C2=O)c2ccccc21,inactive
8,CC(C)C(=O)Nc1ccc(S(=O)(=O)Nc2nccc(/C=C/c3ccccc3)n2)cc1,inactive
9,COc1cccc2sc3cc(NCC[C@@H]4CCCN4C)ccc3c(=O)c12,inactive
10,CCN(CC)c1ccc2cc(-c3nnc(-c4ccccc4)o3)c(=O)oc2c1,inactive
11,C=CCn1c(SCC(=O)c2[nH]c(C)c(C(=O)OCC)c2C)nc2scc(-c3ccc(OC)c(OC)c3)c2c1=O,20 µM (active)
12,CCn1c(=N)c(C(=O)NCC2CCCO2)cc2c(=O)n3cc(C)ccc3nc21 (stereo unspecified),inactive
13,Clc1cccc(Cc2c(-c3ccco3)nc3ccc(Cl)cn23)c1,28.2 µM (active)
14,COc1ccccc1Cc1c(-c2ccc(OC)c(OC)c2)nc2c3ccccc3ccn12,39.8 µM (active)
15,CC[C@@H]1Cc2cc(O)ccc2C2=C1c1ccc(O)cc1C[C@H]2CC,39.8 µM (active) and 22.4 µM (active)
16,Cc1ccc(CS(=O)(=O)c2ncc(Cl)c(C(=O)Nc3nc4ccc(C)cc4s3)n2)cc1,22.4 µM (active)
17,N#Cc1sc2nc(C3CC3)cc(-c3ccc(Cl)cc3)c2c1N,inactive
18,CCCCNc1c(N)n(CCC)c(=O)[nH]c1=O,inactive
19,Cc1nc(N/C(N)=N/C(=O)NC2CCCCC2)nc2ccccc12,20 µM (active)
20,Cc1ccc(CCC(=O)Nc2ccccc2C(=O)O)o1,inactive
21,Cc1ccc(-c2ccc(S(=O)(=O)N3CC(C)OC(C)C3)cc2)cc1 (stereo unspecified),inactive
22,O=C1C=C(N2CCCCC2)c2ccccc2C1=O,18.9 µM (active)
23,O=C(COC(=O)c1cccnc1)NC1CCCc2ccccc21 (stereo unspecified),inactive
24,O=C(Cc1ccc(NC2=NC3CS(=O)(=O)CC3S2)cc1)N1CCN(c2ccc(F)cc2)CC1 (stereo unspecified),inactive
25,CCN1CCCC1CNC(=O)c1ccc2c(c1)NC(=O)/C(=C\c1ccc(OC)c(OC)c1)S2 (stereo unspecified),31.6 µM (active)
26,CCOC(=O)COc1nc(-c2ccco2)cc(-c2ccco2)c1C#N,inactive

row,Structure (SMILES),Potency
1,Cc1c(Cc2ccccc2)c(=O)oc2c(C)c(OCC(=O)Nc3ccc(C#N)cc3)ccc12,inactive
2,C=CCSc1nnc(C)c(/C=C/Nc2ccc(Cl)cc2)n1,inactive
3,O=S(=O)(NCCc1cccs1)c1ccc(Br)cc1,inactive
4,NC[C@@H]1O[C@H](C23CC4CC(CC(C4)C2)C3)Cc2c1ccc(O)c2O,31.6 µM (active)
5,CCN(CC)C(=O)C1=C(C)N(Cc2ccc(C(C)(C)C)cc2)C(=O)C(CC(=O)NCc2cccc3ccccc23)C1 (stereo unspecified),25.1 µM (active)
6,Cc1cccc(N(CC(O)Cn2c3ccccc3c3ccccc32)S(=O)(=O)c2ccc(F)cc2)c1 (stereo unspecified),15.8 µM (active)
7,CCc1cc2c(-c3ccccc3)cc(=O)oc2c2c1OCN(Cc1ccc(C)cc1)C2,inactive
8,Cc1c(Cl)cccc1N/C(SCC(=O)N1CCCCCC1)=C(/C#N)c1nc2ccccc2s1,25.1 µM (active)
9,CC(CN1CCCCC1)OC(=O)c1ccco1 (stereo unspecified),inactive
10,COCCCNC(=O)c1c(N)n(-c2ccccc2)c2nc3ccccc3nc12,inactive
11,CCCCN(C(=O)c1ccc2ccccc2c1)c1c(N)n(CCCC)c(=O)[nH]c1=O,inactive
12,C[C@H](O)[C@@H]1CN2CCc3c([nH]c4ccccc34)[C@@H]2C[C@@H]1N(C)C(=O)OCc1ccccc1,inactive
13,CCCCCCCCCCOC(=O)Cn1c(COc2ccc(Cl)cc2)[n+](C)c2ccccc21,25.1 µM (active)
14,CCCCN1C(C(=O)Nc2cc(C)on2)=C(O)c2ccccc2S1(=O)=O,inactive
15,COc1ccccc1-c1cc(SC)c(C#N)c(=O)o1,35.5 µM (active)
16,Cc1nn2c(NC(C)C)c3c(nc2c1-c1ccccc1)CCC3,inactive
17,Cc1ccc(C(=O)NCCc2ccccc2)cc1N1CCCC1=O,inactive
18,O=C(COCc1cc(-c2ccco2)on1)NC1CCCCC1,inactive
19,CC(=O)Nc1ccc(CNc2nc(NCCN(C)C)nc3cc(-c4ccccc4)sc23)cc1,31.6 µM (active)
20,CC1=C(C(=O)N(C(C)C)C(C)C)CC(CC(=O)NCCCCc2ccccc2)C(=O)N1CCC1=CCCCC1 (stereo unspecified),39.8 µM (active)
21,Oc1ccccc1/C=N/n1c(S)nnc1-c1ccccc1,inactive
22,COCCCn1c(=N)c(C(=O)NC2CCCC2)cc2c(=O)n3ccccc3nc21,inactive
23,COc1ccc(CC(=O)NC2CCCc3ccccc32)cc1 (stereo unspecified),inactive
